About 2,000 (36%) of roughly 5,500 compounds were called active. Inconclusive results (about 18%) are left out. Cut-off read from the data, not from the text of the source: active = normalized growth mostly below about 0.91 (no sharp cut-off); inconclusive = no clear call, values can overlap the other calls; inactive = mostly above about 0.92. Some of the results follow.
Test: chemical genetic growth profiling, strain panel (AID 1159580);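 note: tested at 20 µM; growth read once vehicle control cultures reached saturation at 30 °C; 1 = growth at the plate median or of vehicle wells; lower values mean less growth of the strain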
Conditions: growth OD
[1] = S. cerevisiae deletion strains, locus YDL101C, strain DUN1, hits give low values
[2] = S. cerevisiae deletion strains, locus YHR030C, strain SLT2, hits give low values

Measured: normalized growth

Cc1c(C(=O)NCCNc2ccc(C(F)(F)F)cc2[N+](=O)[O-])cnn1-c1ccc(F)cc1
inactive: S. cerevisiae deletion strains, locus YAR019C, strain CDC15, hits give low values 0.981 | S. cerevisiae deletion strains, locus YBL105C, strain PKC1, hits give low values 0.971 | S. cerevisiae deletion strains, locus YBR135W, strain CKS1, hits give low values 0.974 | S. cerevisiae deletion strains, locus YBR136W, strain MEC1, hits give low values 0.978 | S. cerevisiae deletion strains, locus YBR160W, strain CDC28, hits give low values 0.979 | S. cerevisiae deletion strains, locus YDL017W, strain CDC7, hits give low values 0.982 | S. cerevisiae deletion strains, locus YDL028C, strain MPS1, hits give low values 0.989 | [1] 0.988 | S. cerevisiae deletion strains, locus YDL108W, strain KIN28, hits give low values 0.982 | S. cerevisiae deletion strains, locus YDL132W, strain cdc53, hits give low values 0.978 | S. cerevisiae deletion strains, locus YDL214C, strain PRR2, hits give low values 0.958 | S. cerevisiae deletion strains, locus YDR052C, strain DBF4, hits give low values 0.985 | S. cerevisiae deletion strains, locus YDR054C, strain cdc34, hits give low values 0.956 | S. cerevisiae deletion strains, locus YDR226W, strain ADK1, hits give low values 0.982 | S. cerevisiae deletion strains, locus YDR477W, strain SNF1, hits give low values 0.968 | S. cerevisiae deletion strains, locus YER123W, strain YCK3, hits give low values 0.966 | S. cerevisiae deletion strains, locus YER133W, strain GLC7, hits give low values 0.982 | S. cerevisiae deletion strains, locus YFL009W, strain cdc4, hits give low values 0.98 | S. cerevisiae deletion strains, locus YFL029C, strain CAK1, hits give low values 0.977 | S. cerevisiae deletion strains, locus YFR003C, strain YPI1, hits give low values 0.984 | S. cerevisiae deletion strains, locus YFR019W, strain FAB1, hits give low values 0.973 | S. cerevisiae deletion strains, locus YFR028C, strain CDC14, hits give low values 0.978 | S. cerevisiae deletion strains, locus YGR040W, strain KSS1, hits give low values 0.958 | S. cerevisiae deletion strains, locus YGR052W, strain FMP48, hits give low values 1.06 | S. cerevisiae deletion strains, locus YGR092W, strain DBF2, hits give low values 0.935 | [2] 0.97 | S. cerevisiae deletion strains, locus YHR079C, strain IRE1, hits give low values 0.954 | S. cerevisiae deletion strains, locus YHR082C, strain KSP1, hits give low values 1.01 | S. cerevisiae deletion strains, locus YHR205W, strain SCH9, hits give low values 0.962 | S. cerevisiae deletion strains, locus YIL147C, strain SLN1, hits give low values 0.986 | S. cerevisiae deletion strains, locus YJL095W, strain BCK1, hits give low values 0.978 | S. cerevisiae deletion strains, locus YJL128C, strain PBS2, hits give low values 0.946 | S. cerevisiae deletion strains, locus YJL157C, strain FAR1, hits give low values 0.943 | S. cerevisiae deletion strains, locus YJR016C, strain ILV3, hits give low values 0.984 | S. cerevisiae deletion strains, locus YJR066W, strain TOR1 (second series), hits give low values 0.933 | S. cerevisiae deletion strains, locus YJR066W, strain TOR1, hits give low values 0.999 | S. cerevisiae deletion strains, locus YKL048C, strain ELM1, hits give low values 0.949 | S. cerevisiae deletion strains, locus YKL067W, strain YNK1, hits give low values 0.97 | S. cerevisiae deletion strains, locus YKL101W, strain HSL1, hits give low values 0.947 | S. cerevisiae deletion strains, locus YKL193C, strain SDS22, hits give low values 0.983 | S. cerevisiae deletion strains, locus YKL203C, strain TOR2, hits give low values 1.01 | S. cerevisiae deletion strains, locus YLR113W, strain HOG1, hits give low values 0.904 | S. cerevisiae deletion strains, locus YLR133W, strain CKI1, hits give low values 0.941 | S. cerevisiae deletion strains, locus YLR403W, strain SFP1, hits give low values 0.937 | S. cerevisiae deletion strains, locus YML070W, strain DAK1, hits give low values 0.94 | S. cerevisiae deletion strains, locus YMR001C, strain CDC5, hits give low values 0.985 | S. cerevisiae deletion strains, locus YMR205C, strain PFK2 (second series), hits give low values 0.978 | S. cerevisiae deletion strains, locus YMR277W, strain FCP1, hits give low values 0.991 | S. cerevisiae deletion strains, locus YNL006W, strain LST8, hits give low values 1 | S. cerevisiae deletion strains, locus YNL020C, strain ARK1, hits give low values 0.941 | S. cerevisiae deletion strains, locus YNL161W, strain CBK1, hits give low values 0.975 | S. cerevisiae deletion strains, locus YNL183C, strain NPR1, hits give low values 0.986 | S. cerevisiae deletion strains, locus YNL207W, strain RIO2, hits give low values 0.973 | S. cerevisiae deletion strains, locus YNL222W, strain SSU72, hits give low values 0.974 | S. cerevisiae deletion strains, locus YNL307C, strain MCK1 (second series), hits give low values 0.939 | S. cerevisiae deletion strains, locus YOL078W, strain AVO1, hits give low values 0.986 | S. cerevisiae deletion strains, locus YOL136C, strain PFK27, hits give low values 0.938 | S. cerevisiae deletion strains, locus YOR061W, strain CKA2, hits give low values 0.99 | S. cerevisiae deletion strains, locus YOR119C, strain RIO1, hits give low values 1.01 | S. cerevisiae deletion strains, locus YOR231W, strain MKK1, hits give low values 0.912 | S. cerevisiae deletion strains, locus YOR329C, strain SCD5, hits give low values 0.984 | S. cerevisiae deletion strains, locus YPL031C, strain PHO85, hits give low values 0.96 | S. cerevisiae deletion strains, locus YPL153C, strain RAD53, hits give low values 0.954 | S. cerevisiae deletion strains, locus YPL204W, strain HRR25, hits give low values 0.943 | S. cerevisiae deletion strains, locus YPL209C, strain IPL1, hits give low values 0.979 | S. cerevisiae deletion strains, locus YPL256C, strain CLN2, hits give low values 0.908 | S. cerevisiae deletion strains, locus YPR025C, strain CCL1, hits give low values 0.979 | S. cerevisiae deletion strains, locus YPR106W, strain ISR1, hits give low values 0.965 | S. cerevisiae deletion strains, locus YPR111W, strain DBF20, hits give low values 0.962 | S. cerevisiae deletion strains, strain NNK1, hits give low values 0.971 | S. cerevisiae deletion strains, strain TSCII, hits give low values 0.982

Cc1cc(C)c(C(=O)NCCNc2ccc(C(F)(F)F)cc2[N+](=O)[O-])c(C)c1
inactive: S. cerevisiae deletion strains, locus YAL013W, strain DEP1, hits give low values 0.97 | S. cerevisiae deletion strains, locus YBR229C, strain ROT2, hits give low values 0.951 | S. cerevisiae deletion strains, locus YCL061C, strain MRC1, hits give low values 0.966 | [1] 0.98 | S. cerevisiae deletion strains, locus YDL134C, strain PPH21, hits give low values 0.971 | S. cerevisiae deletion strains, locus YDR150W, strain NUM1, hits give low values 0.9 | S. cerevisiae deletion strains, locus YGR078C, strain PAC10, hits give low values 0.953 | S. cerevisiae deletion strains, locus YGR229C, strain SMI1, hits give low values 1 | S. cerevisiae deletion strains, locus YJL187C, strain SWE1, hits give low values 0.978 | S. cerevisiae deletion strains, locus YJR043C, strain POL32, hits give low values 0.968 | S. cerevisiae deletion strains, locus YJR075W, strain HOC1, hits give low values 0.895 | S. cerevisiae deletion strains, locus YLR058C, strain SHM2 (second series), hits give low values 0.996 | S. cerevisiae deletion strains, locus YMR219W, strain ESC1, hits give low values 0.98 | S. cerevisiae deletion strains, locus YMR263W, strain SAP30, hits give low values 0.96 | S. cerevisiae deletion strains, locus YNL128W, strain TEP1, hits give low values 0.957 | S. cerevisiae deletion strains, locus YNL153C, strain GIM3, hits give low values 0.964 | S. cerevisiae deletion strains, locus YNL322C, strain KRE1, hits give low values 0.986 | S. cerevisiae strains, strain wild type, hits give low values 0.916
active: S. cerevisiae deletion strains, locus YEL061C, strain CIN8, hits give low values 0.862 | [2] 0.259 | S. cerevisiae deletion strains, locus YHR087W, strain rtc3, hits give low values 0.89 | S. cerevisiae deletion strains, locus YKL190W, strain CNB1, hits give low values 0.794 | S. cerevisiae deletion strains, locus YLR039C, strain RIC1, hits give low values 0.473 | S. cerevisiae deletion strains, locus YLR085C, strain ARP6, hits give low values 0.331 | S. cerevisiae deletion strains, locus YLR262C, strain YPT6, hits give low values 0.58 | S. cerevisiae deletion strains, locus YML094W, strain GIM5, hits give low values 0.817 | S. cerevisiae deletion strains, locus YNL298W, strain CLA4 (second series), hits give low values 0.785 | S. cerevisiae deletion strains, locus YNR030W, strain Alg12, hits give low values 0.652 | S. cerevisiae deletion strains, locus YPL055C, strain LGE1, hits give low values 0.687 | S. cerevisiae deletion strains, locus YPL241C, strain CIN2, hits give low values 0.846 | S. cerevisiae deletion strains, locus YPR135W, strain CTF4, hits give low values 0.55
